Assay outcomes deposited in PubChem by National Center for Advancing Translational Sciences (NCATS).
In the library only some 14% were active in any assay of this set; here they are far more common.
LmPK inhibitor: blocks Leishmania mexicana pyruvate kinase activity; 0.37% of 290,000 active; Potency, µM (top dose mostly 57.5 µM), most hits filed as inhibitors; purified LmPK, Kinase-Glo ATP luminescence, 1 h; AID 1721
Target sequence (Q27686 whole entry, looked up): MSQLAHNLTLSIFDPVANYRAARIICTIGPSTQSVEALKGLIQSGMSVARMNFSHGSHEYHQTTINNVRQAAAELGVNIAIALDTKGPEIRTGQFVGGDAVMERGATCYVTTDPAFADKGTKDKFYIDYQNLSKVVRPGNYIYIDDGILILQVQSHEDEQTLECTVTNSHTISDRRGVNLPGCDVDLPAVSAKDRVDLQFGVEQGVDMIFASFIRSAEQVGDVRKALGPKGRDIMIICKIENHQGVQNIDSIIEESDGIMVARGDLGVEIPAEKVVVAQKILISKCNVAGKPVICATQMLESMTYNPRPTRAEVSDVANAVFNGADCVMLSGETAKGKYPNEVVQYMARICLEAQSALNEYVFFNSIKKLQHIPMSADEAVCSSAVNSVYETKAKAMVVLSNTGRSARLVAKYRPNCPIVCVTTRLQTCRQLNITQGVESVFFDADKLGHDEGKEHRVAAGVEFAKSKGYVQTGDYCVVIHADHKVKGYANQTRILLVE
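Pyruvate kinase activity monitored as ATP production (luciferase luminescence). Conditions: 0.1 nM enzyme, 0.5 mM PEP, 0.1 mM ADP, 1 h, RT; normalized against uninhibited and no-enzyme wells.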
FBPA Giardia inh: blocks Giardia fructose-bisphosphate aldolase activity; purified Giardia FBPA; Potency, µM (top dose mostly 59.6 µM), hits mostly inhibitors; 0.71% of 290,000 active; AID 2451; further: nearly all actives have a fitted effect of over 55% in size
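40 nM FBPA preincubated 10 min at RT with compound (up to 57.5 uM final), then substrate plus GAPDH/TPI/NAD/arsenate coupling and diaphorase/resazurin added. Fluorescence read after 20 min at RT, 525/598 nm.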
Shiga inhibitor: Shiga toxin inhibition | AID 2315 | 9.2% of 290,000 active | inhibition, % at 38.7 µM | Vero cells, Shiga toxin protein synthesis inhibition reporter; in the data active means inhibition mostly above about 28%, no sharp cut-off; inactive means mostly below about 43%
Cycloheximide cs: counter-screen hit for Shiga toxin inhibitors, cycloheximide; cell reporter, cycloheximide protein synthesis inhibition counterscreen; max response, %; 12% of 300,000 active; AID 2314; in the data active means max response mostly above about 13%, no sharp cut-off; inactive means mostly below about 14%; further: read at 38.3 µM for the half of the compounds with a filed dose
NS1 inh: influenza NS1 inhibition; 0.4% of 270,000 active; Potency, µM (titrated, usually from 46.1 µM); calls by dose curve; further: actives are rising curves; nearly all actives have a fitted effect of over 50% in size
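Compounds were scored for reversing the slow growth caused by influenza A NS1 in S. cerevisiae, measured by optical density at 600 nm. Assay medium contained 2% galactose at pH 6.0; NS1-free yeast of the same strain were the positive control.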
Of the large screens only hits and unclear results are named; the others gave an inactive call. Unless noted, the call rests on the fitted dose curve; in most records, active means well fitted curve in the direction sought with a large enough effect; inconclusive means small, poorly fitted or top-dose-only effect, or another doubt; inactive means no such curve, though single readings can be large; an effect the other way counts as inactive or inconclusive.

Cc1ccc(S(=O)(=O)Nc2nc(-c3ccc(F)cc3)cs2)cc1	Cycloheximide cs 13
C=CC[C@@H]1C=C[C@H](O/N=C(\C)CCN2CCc3nc(-c4ccccc4)c(-c4ccccc4)cc3C2)[C@H](CO)O1	none (no result: LmPK inhibitor, Shiga inhibitor, Cycloheximide cs, NS1 inh)
O=C(c1cc(-c2ccccc2O)on1)N1CCc2ccccc2C1	Cycloheximide cs 25
O=C(O)CC(Cc1ccccc1)(C(=O)O)c1ccccc1 (centres undefined)	none
C/C(=N\OCC(=O)Nc1ccccc1Br)c1cccs1	Shiga inhibitor 55, Cycloheximide cs 28 (no result: NS1 inh)
COCC(=O)N1CCC[C@@]2(CCN(c3ncccn3)C2)C1	none (no result: LmPK inhibitor, Shiga inhibitor, Cycloheximide cs, NS1 inh)
CC1CCc2c(sc(NC(=O)C3CCCO3)c2C#N)C1 (centres undefined)	Shiga inhibitor 107, Cycloheximide cs 37 (no result: NS1 inh)
CC(=O)Nc1ccc(Oc2cc(N)cc([N+](=O)[O-])c2)cc1	none (no result: NS1 inh)
COc1ccc(C(=O)c2ccc(OC)c(OC)c2)cc1	none
Cc1cccc(/C=N/NC(=O)c2cccc([N+](=O)[O-])c2)n1	FBPA Giardia inh inconclusive
N#Cc1c(N2CCCC2)nc(N)c2c(N)nc(N3CCCC3)cc12	FBPA Giardia inh inconclusive, Shiga inhibitor 47, Cycloheximide cs 31
Cc1cccc(COc2ccccc2C(=O)OCC(=O)N(C)c2c(N)n(Cc3ccccc3)c(=O)[nH]c2=O)c1	none (no result: FBPA Giardia inh)
c1ccc(CSc2nnc(SCc3ccccn3)s2)nc1	Shiga inhibitor 59, Cycloheximide cs 30
COc1cccc(-n2c(N)c(C#N)c3ccc([N+](=O)[O-])cc3c2=O)c1	none
O=C(Nc1ccc(Cl)cc1)c1cccc(N2C(=O)C3C4CCC(C4)C3C2=O)c1 (centres undefined)	Shiga inhibitor 52, Cycloheximide cs 23
Cc1ccc(N=c2ssnc2Cl)cc1	FBPA Giardia inh inconclusive, Cycloheximide cs 26.4
CCOCCCn1c(=NC(=O)c2cccs2)c(C#N)cc2c(=O)n3ccccc3nc21	none
COc1ccccc1C(=O)Nc1ccnn1C1CCN(C(=O)C2CCOC2)CC1 (centres undefined)	Cycloheximide cs 13
Cc1ccc(OCCSc2nc3ccccc3n2CCC(=O)O)cc1	none
C=CCn1c(/N=C/c2ccc(OC)cc2)nc2ccccc21	none
Clc1cccc(Cl)c1/C=C/c1ccn[nH]1	Shiga inhibitor 67, Cycloheximide cs 35
O=C(CSc1ccc(-c2ccc(F)cc2)nn1)NCc1ccco1	none
COc1ccc(NC(=O)c2ccc3snnc3c2)cc1	Shiga inhibitor 64, Cycloheximide cs 46
COc1ccc(C(=O)N[C@H]2CCCCNC2=O)cc1OC1CCN(C(C)C)CC1	none
CCN1CCN(CCCNC(=O)C2CCN(c3nnc(-n4c(C)ccc4C)s3)CC2)CC1	none
O=C(NC(=S)NCCN1CCOCC1)c1ccc(Cl)cc1	Cycloheximide cs 24
O=C(CSc1n[nH]c(=O)[nH]c1=O)N/N=C/c1ccccc1O	none
C/C(CC(=O)Nc1ccc2ccccc2c1)=N\NC(=O)c1ccc(O)c(O)c1	FBPA Giardia inh inconclusive, Shiga inhibitor 86, Cycloheximide cs 38
COc1sc(SC)cc1/C=N/NC(=O)c1ccncc1	none
CCC(=O)Nc1ccc(-c2nc3ccccc3c(=O)o2)cc1	Shiga inhibitor 79, Cycloheximide cs 28 (no result: NS1 inh)
Cc1oc(/N=C/c2ccc(O)cc2O)c(C#N)c1C	Shiga inhibitor 116.8, Cycloheximide cs 36.6 (no result: NS1 inh)
CC(C)(C)n1ncc2c(=O)n(CC(=O)NCCc3ccccc3)cnc21	Shiga inhibitor 61, Cycloheximide cs 21
CCCCc1ccc(-c2nc(N)n[nH]2)cc1	Shiga inhibitor 77.8, Cycloheximide cs 44.5
CC[C@H](C)[C@@H](NC(=O)O[C@H]1C(=O)c2cc(OC)ccc2O[C@@H]1c1ccc(OC)c(Br)c1)C(=O)OC	none (no result: LmPK inhibitor, Shiga inhibitor, Cycloheximide cs, NS1 inh)
NC(=O)C1CCN(C(=O)CSc2nc3ccccc3s2)CC1	none
COc1ccc(C(=O)N2CCC3(CCN(Cc4nccs4)CC3)CC2)cc1	none (no result: LmPK inhibitor, Shiga inhibitor, Cycloheximide cs, NS1 inh)
COc1ccc(OCc2cc(C(=O)N3C[C@@H](C)O[C@@H](C)C3)no2)c(Cl)c1	Shiga inhibitor 94.4, Cycloheximide cs 40.4 (no result: FBPA Giardia inh)
COc1c(Cl)cccc1NC(=O)c1c(NC(=O)Cc2ccccc2)sc2c1CCCC2	none (no result: LmPK inhibitor, FBPA Giardia inh, NS1 inh)
O=C(NCCc1ccc(F)cc1)c1coc(=O)c(Br)c1	none
COCCNC(=O)/C(C#N)=C/c1ccccc1Br	none
Cc1ccc2c(CN3CCOCC3)cc(=O)oc2c1	none
CN1CC(=O)N2Cc3[nH]c4ccccc4c3C[C@H]2C1=O	none
CN1CCC2(CCN3CCc4c(oc5ccccc45)C3C2)N(C)C1=O (centres undefined)	none (no result: LmPK inhibitor, Shiga inhibitor, Cycloheximide cs)
C/C(=C\C(=O)O)C(=O)Nc1nccs1	none
COC(=O)c1cccc(-n2c(CCC(=O)O)ccc2-c2cccs2)c1	Shiga inhibitor 49, Cycloheximide cs 19
O=C(NC(=S)Nc1ccc(Cl)cn1)c1cccs1	Shiga inhibitor 98.6, Cycloheximide cs 62.8
COc1ccccc1C(=O)N/N=C/C(C)=C/c1ccccc1	Cycloheximide cs 18.5
COc1ccc2cc(C(=O)OC(C)C)sc(=O)c2c1OC	Shiga inhibitor 30, Cycloheximide cs 14
COC(=O)CSc1nnc(-c2ccccc2OC)o1	none
N#CC(C(=O)c1ccccc1)=C1SCCS1	Shiga inhibitor 58.0, Cycloheximide cs 35.0
CCOc1ccccc1C1C(C#N)=C(N)N(N(C)C)C2=C1C(=O)CCC2 (centres undefined)	FBPA Giardia inh inconclusive
O=C(CC(Nc1ccccc1Cl)C(=O)OCC(=O)c1cccs1)c1ccccc1 (centres undefined)	Shiga inhibitor 69, Cycloheximide cs 53
Nc1nnnn1/N=C/C(Br)=C/c1ccccc1	Shiga inhibitor 176, Cycloheximide cs 68
Cc1nc2ccc(S(=O)(=O)Nc3cc(-c4nc5cccnc5s4)ccc3C)cc2s1	Shiga inhibitor 85, Cycloheximide cs 75
Cc1c(C(=O)NCc2ccccc2F)oc2ccccc12	none (no result: FBPA Giardia inh)
CCOC(=O)c1sc(=NC(=O)c2c(F)cccc2F)n(C)c1C	Shiga inhibitor 81.0, Cycloheximide cs 39.4
COc1ccc(CN(C)C(=O)c2oc3ccccc3c2CSC)cc1F	none
O=C(N/N=C1/CN2CCC1CC2)c1cccc(O)c1	Shiga inhibitor 70.1, Cycloheximide cs 36.4
O=C(NC1CCCCC1)c1cc(-c2ccc(O)cc2)on1	Shiga inhibitor 70.8, Cycloheximide cs 33.3
Cc1noc(C)c1C(=O)Nc1ccc(F)c(F)c1	none
